Source: PubChem (Broad Institute)
ID4 SMM = binders of human ID4 protein; P47928; small molecule microarray, Flag-ID4 binding, fluorescence F/B; calls only; 31,000 compounds, 1.2% hits; call rule not given here;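 further: a binder raises fluorescence above local background on the spot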
mut p53 react = mutant p53 pathway reactivation; 28,000 compounds, 1.5% hits; SW480 PUMA-promoter luciferase; AID 624151; activation, % at 9.98 µM; in the data active means activation above about 52%
STK33 kin inh = blocks human STK33 kinase activity; AID 2322; Q9BYT3; 27,000 compounds, 0.44% hits; inhibition, % at 12.5 µM; ADP-Glo luminescence, MBP substrate; in the data active means inhibition above about 20%
Target sequence (Q9BYT3 whole entry, looked up): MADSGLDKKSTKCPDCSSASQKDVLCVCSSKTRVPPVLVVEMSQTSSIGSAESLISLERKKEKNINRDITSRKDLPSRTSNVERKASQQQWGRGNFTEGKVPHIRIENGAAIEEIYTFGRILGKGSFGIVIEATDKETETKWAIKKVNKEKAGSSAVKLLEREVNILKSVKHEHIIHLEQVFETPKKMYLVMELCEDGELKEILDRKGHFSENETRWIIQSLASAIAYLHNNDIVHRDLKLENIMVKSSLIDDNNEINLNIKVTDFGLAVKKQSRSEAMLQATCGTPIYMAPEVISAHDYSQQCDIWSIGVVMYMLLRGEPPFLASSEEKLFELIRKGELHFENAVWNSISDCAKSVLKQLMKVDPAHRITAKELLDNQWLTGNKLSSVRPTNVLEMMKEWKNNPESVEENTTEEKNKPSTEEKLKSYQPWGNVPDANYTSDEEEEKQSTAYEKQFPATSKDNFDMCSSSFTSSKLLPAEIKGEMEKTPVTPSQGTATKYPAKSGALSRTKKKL
* = called active by the depositor. Only some compounds are listed: those with a hit (about 2.1% of all), similar ones and a draw of the others.

Results for CC(=O)c1ccc(NC(=O)CSc2nc(-c3ccccc3)c(C#N)c(=O)[nH]2)cc1 ?
ID4 SMM: inactive; mut p53 react: 59.0*; STK33 kin inh: -1.3

What do the screens show for `COc1ccc(CC(=O)Nc2cccc(-c3nnc(-c4ccc(C)cc4)o3)c2)cc1OC`?
ID4 SMM: inactive; mut p53 react: 5.4; STK33 kin inh: -0.1

How did COC(=O)c1c(C)ncc2c1COC(C)OC2 (stereo not given) do in these assays?
ID4 SMM: inactive; mut p53 react: -6.4

Results for COC(=O)c1ccc(COc2ccc3c(c2)oc(=O)c2cc(OC)ccc23)o1 ?
ID4 SMM: inactive; mut p53 react: 5.5; STK33 kin inh: 5.7

Results for Cc1cccc(OCC(=O)Nc2cccc(-c3nc4cc(C)cc(C)c4o3)c2)c1 ?
ID4 SMM: inactive; mut p53 react: inconclusive; STK33 kin inh: 2.6

Results for O=c1c(F)cn(CC2CC(c3ccccc3)=NO2)c(=O)n1CC1CC(c2ccccc2)=NO1 (stereo not given) ?
ID4 SMM: inactive; mut p53 react: 35.7

What do the screens show for `O=C(CSc1nnc(-c2cccnc2)n1-c1ccccc1)N1CCN(c2ccc(F)cc2)CC1`?
ID4 SMM: active; mut p53 react: -3.0; STK33 kin inh: -0.2

What do the screens show for `COc1cc2nccc(Oc3ccc(NC(=O)Nc4ccc(F)cc4F)c(F)c3)c2cc1OC`?
ID4 SMM: active; mut p53 react: -61.9

What do the screens show for `CC(O)c1cc(-c2ccc(Cl)cc2Cl)no1` (stereo not given)?
ID4 SMM: inactive; mut p53 react: 112.9*

Results for COc1ccc(CNc2nc(-c3ccc(Cl)cc3)nn2C(=O)c2ccco2)cc1 ?
ID4 SMM: inactive; mut p53 react: 86.8*; STK33 kin inh: 2.7

How did COC(=O)CN1C=C(C(=O)OC)C(c2ccc(O)cc2)C(C(=O)OC)=C1 do in these assays?
STK33 kin inh: -1.5

Results for COc1ccc(NC(=O)N(C)C[C@H]2Oc3cc(-c4ccc(C)cc4)ccc3S(=O)(=O)N([C@@H](C)CO)C[C@H]2C)cc1 ?
ID4 SMM: inactive; mut p53 react: -12.7

Results for COc1cc(CO)ccc1OCC(=O)Nc1ccc(C)cc1 ?
ID4 SMM: inactive; mut p53 react: 47.2; STK33 kin inh: -2.5

What do the screens show for `O=C(CSc1nnc(-c2ccc(Cl)cc2)o1)Nc1ccc(I)cc1`?
ID4 SMM: inactive; mut p53 react: 24.4; STK33 kin inh: -0.2

Results for O=C(CSc1nnc(-c2ccccc2Cl)o1)c1cc2ccccc2oc1=O ?
ID4 SMM: inactive; mut p53 react: 10.3; STK33 kin inh: -0.2

What do the screens show for `COc1ccc(NC(=O)N(C)C[C@@H]2Oc3cc(-c4ccncc4)ccc3S(=O)(=O)N([C@H](C)CO)C[C@H]2C)cc1`?
ID4 SMM: active; mut p53 react: -5.6

What do the screens show for `O=C(O)COc1ccc(NC(=O)c2cccc(I)c2)cc1`?
ID4 SMM: inactive; mut p53 react: 4.1; STK33 kin inh: 3.7

What do the screens show for `O=c1cc(Nc2ccccc2)cc[nH]1`?
ID4 SMM: inactive; mut p53 react: -10.5

Results for CCOc1ccc(NC(=O)CSc2nnc(-c3ccc(Cl)cc3)n2C)cc1 ?
ID4 SMM: inactive; mut p53 react: 2.5; STK33 kin inh: 1.1

How did Cn1c(SCc2nc(-c3cccs3)no2)nnc1-c1ccco1 do in these assays?
ID4 SMM: active; mut p53 react: -11.2; STK33 kin inh: -0.3

Results for Cn1c(SCc2nc(-c3cccs3)no2)nnc1-c1ccccc1 ?
ID4 SMM: inactive; mut p53 react: -9.8; STK33 kin inh: 8.8

Results for CC(C)C[C@H](NC(=O)[C@@H](O)[C@H](N)Cc1ccccc1)C(=O)O ?
ID4 SMM: inactive; mut p53 react: -5.7; STK33 kin inh: -6.3

What do the screens show for `CCCCC[C@@H](O)CC(=O)CCc1ccc(O)c(OC)c1`?
mut p53 react: -3.6; STK33 kin inh: -7.4

What do the screens show for `Cc1ccc(-n2c(SCC(=O)Nc3cccc(C)c3C)nnc2-c2ccncc2)cc1C`?
ID4 SMM: inactive; mut p53 react: -6.7; STK33 kin inh: 0.8

How did CC(=O)c1ccc(NC(=O)CSc2nc(O)c(-c3ccccc3)c(=O)[nH]2)cc1 do in these assays?
ID4 SMM: inactive; mut p53 react: 28.6; STK33 kin inh: -3.0

How did COc1cc(C2NCCS2)cc(OC)c1OC (stereo not given) do in these assays?
STK33 kin inh: 2.1

What do the screens show for `COc1c(C=O)c(O)cc2c1C(=O)c1ccccc1C2=O`?
ID4 SMM: inactive; mut p53 react: -7.3; STK33 kin inh: 84.5*

How did O=C(CCSc1ccccc1)NC12CC3CC(CC(C3)C1)C2 do in these assays?
STK33 kin inh: 0.6

What do the screens show for `Cc1cc(C(F)F)n2nc(C(=O)Nc3c(C)nn(Cc4ccc(Cl)cc4)c3C)nc2n1`?
ID4 SMM: inactive; mut p53 react: -0.1; STK33 kin inh: -1.5

What do the screens show for `CC(=O)c1ccc(NC(=O)CNS(=O)(=O)c2cccc(Cl)c2)cc1`?
ID4 SMM: inactive; mut p53 react: 68.1*; STK33 kin inh: -0.7

How did CCc1c(O)nc(SCC(=O)Nc2ccc(C(C)=O)cc2)[nH]c1=O do in these assays?
ID4 SMM: active; mut p53 react: 11.0; STK33 kin inh: -2.2

How did CNC[C@@H]1Oc2ccc(NS(C)(=O)=O)cc2C(=O)N([C@@H](C)CO)C[C@H]1C do in these assays?
ID4 SMM: active; mut p53 react: 8.0

How did COc1ccc(CCNC(=O)C2OCCc3ccccc32)cc1OC (stereo not given) do in these assays?
ID4 SMM: active; mut p53 react: -4.7; STK33 kin inh: -0.7

How did CCn1c(SCC(=O)Nc2ccc(Cl)cc2Cl)nnc1-c1cc(Br)ccc1O do in these assays?
ID4 SMM: inactive; mut p53 react: -10.7; STK33 kin inh: -4.1

Results for CCOC(=O)c1cnc2c(C)c(C)ccc2c1NCCN(C)C ?
ID4 SMM: inactive; mut p53 react: 41.6; STK33 kin inh: -0.9

What do the screens show for `Cc1cc(C)c(S(=O)(=O)NCC(=O)Nc2ccc(I)cc2)c(C)c1`?
ID4 SMM: inactive; mut p53 react: 3.3; STK33 kin inh: -4.4

How did Cc1cc(NS(=O)(=O)c2ccc(NC(=O)c3csc4ccccc34)cc2)no1 do in these assays?
ID4 SMM: inactive; mut p53 react: -5.3; STK33 kin inh: 0.2

How did C[C@@H]1CN([C@H](C)CO)C(=O)c2cc(C#Cc3ccccn3)cnc2O[C@@H]1CN(C)Cc1cccnc1 do in these assays?
mut p53 react: 14.2

Results for COc1ccc(-c2cc(C(=O)OCc3ccco3)c3ccccc3n2)cc1OC ?
ID4 SMM: inactive; mut p53 react: 22.5; STK33 kin inh: 4.3

Results for COc1ccc(NC(=O)CSc2nc3ccccc3o2)c([N+](=O)[O-])c1 ?
ID4 SMM: inactive; mut p53 react: 69.1*; STK33 kin inh: -0.6
